The values below come from article PMC4081100, “A DNA-binding-site landscape and regulatory network analysis for NAC transcription factors in Arabidopsis thaliana”.

Assay in all cases: universal protein binding microarray (PBM); transcription factors of Arabidopsis thaliana; high values mean tight binding
Settings in all cases: protein: recombinant; tags: GST; chain copies: 2; dsDNA, one strand shown

In assay [1] the target is T1, GST-ANAC092(1-176) (Arabidopsis thaliana, UniProt Q9FKA0 1-176).
T1 sequence: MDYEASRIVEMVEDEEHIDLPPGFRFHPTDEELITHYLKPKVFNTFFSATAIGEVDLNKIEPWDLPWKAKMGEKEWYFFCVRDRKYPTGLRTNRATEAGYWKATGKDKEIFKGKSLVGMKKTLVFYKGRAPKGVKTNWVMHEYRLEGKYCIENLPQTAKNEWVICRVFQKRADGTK
Summed up:
(§1)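 GST-tagged NAC-domain, full-length or DNA-binding-domain proteins were induced in cells, with zinc acetate added for zinc-finger proteins. They were purified on glutathione–Sepharose 4B and quantified by A280 or anti-GST western blot. Each was applied at 200 to 500 nM final, in duplicate, to custom all-10-mer Agilent 4 × 180K arrays made double-stranded by primer extension, with gapped and ungapped 8-mers scored. Binding is the normalised enrichment score (E-score).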

Assay [2] concerns the target GST-NTL6(1-168) (Arabidopsis thaliana, UniProt Q9SCK6 1-168). Summed up: as §1
Assay [3] has as its target T2, GST-ANAC019 NAC domain (Arabidopsis thaliana, UniProt Q9C932 14-162).
T2 sequence: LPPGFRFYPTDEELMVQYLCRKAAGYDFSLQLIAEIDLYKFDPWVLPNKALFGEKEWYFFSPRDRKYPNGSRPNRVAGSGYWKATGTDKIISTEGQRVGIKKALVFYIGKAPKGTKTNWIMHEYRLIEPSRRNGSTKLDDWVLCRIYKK
A digest of the protocol:
as §1

Assay [4] addresses T3, GST-ANAC055(1-171) (Arabidopsis thaliana, UniProt Q9LDY8 1-171).
T3 sequence: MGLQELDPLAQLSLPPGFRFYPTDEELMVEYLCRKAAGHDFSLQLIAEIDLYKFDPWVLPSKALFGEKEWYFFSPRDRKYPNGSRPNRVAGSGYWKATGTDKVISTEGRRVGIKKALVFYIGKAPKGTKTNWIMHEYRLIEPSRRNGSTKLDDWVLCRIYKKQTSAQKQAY
A digest of the protocol:
as §1

Assay [5] has as its target T4, GST-ATAF1 NAC domain (Arabidopsis thaliana, UniProt Q39013 7-158).
T4 sequence: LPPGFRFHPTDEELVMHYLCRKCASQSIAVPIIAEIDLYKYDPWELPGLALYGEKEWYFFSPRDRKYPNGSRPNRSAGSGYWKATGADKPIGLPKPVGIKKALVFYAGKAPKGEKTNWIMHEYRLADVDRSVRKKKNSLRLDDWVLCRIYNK
Summed up:
as §1

Assay [6] concerns the target T5, GST-ANAC092(1-285) full length (Arabidopsis thaliana, UniProt Q9FKA0 1-285).
T5 sequence: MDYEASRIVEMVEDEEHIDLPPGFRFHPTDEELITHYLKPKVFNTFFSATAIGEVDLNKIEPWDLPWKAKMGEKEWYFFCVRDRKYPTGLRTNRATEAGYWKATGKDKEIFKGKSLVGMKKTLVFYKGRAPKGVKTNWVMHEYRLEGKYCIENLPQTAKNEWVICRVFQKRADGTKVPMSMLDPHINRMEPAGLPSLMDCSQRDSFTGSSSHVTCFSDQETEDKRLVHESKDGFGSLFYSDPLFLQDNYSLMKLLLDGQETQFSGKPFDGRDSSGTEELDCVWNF
A digest of the protocol:
as §1

Assay [7] addresses T6, GST-NAP(1-166) (Arabidopsis thaliana, UniProt O49255 1-166).
T6 sequence: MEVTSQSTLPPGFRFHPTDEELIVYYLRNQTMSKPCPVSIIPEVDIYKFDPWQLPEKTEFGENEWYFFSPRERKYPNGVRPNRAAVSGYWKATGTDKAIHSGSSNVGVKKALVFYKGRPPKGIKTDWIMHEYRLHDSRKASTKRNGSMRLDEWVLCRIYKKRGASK
A digest of the protocol: as §1

In assay [8] the target is T7, GST-NST2(1-184) (Arabidopsis thaliana, UniProt Q9M274 1-184).
T7 sequence: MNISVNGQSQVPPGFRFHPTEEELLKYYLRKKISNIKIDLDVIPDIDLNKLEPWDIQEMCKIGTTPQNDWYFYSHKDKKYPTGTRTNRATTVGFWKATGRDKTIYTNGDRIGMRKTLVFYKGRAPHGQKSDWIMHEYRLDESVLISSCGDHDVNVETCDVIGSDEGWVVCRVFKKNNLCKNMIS
A digest of the protocol: as §1

Assay [9] addresses T8, GST-NTL8 NAC domain (Arabidopsis thaliana, UniProt Q9XIN7 14-156).
T8 sequence: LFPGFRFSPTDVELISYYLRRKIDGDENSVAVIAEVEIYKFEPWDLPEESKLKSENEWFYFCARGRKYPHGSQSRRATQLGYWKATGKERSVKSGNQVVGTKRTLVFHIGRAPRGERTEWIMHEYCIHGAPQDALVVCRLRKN
Summed up: as §1

Assay [10] addresses T9, GST-SND1(1-203) (Arabidopsis thaliana, UniProt Q9LPI7 1-203).
T9 sequence: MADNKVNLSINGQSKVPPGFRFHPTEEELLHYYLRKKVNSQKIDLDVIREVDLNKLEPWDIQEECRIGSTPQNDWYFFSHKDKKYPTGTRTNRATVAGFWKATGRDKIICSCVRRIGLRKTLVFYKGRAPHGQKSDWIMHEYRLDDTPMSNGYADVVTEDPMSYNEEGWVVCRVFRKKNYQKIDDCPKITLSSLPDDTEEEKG
A digest of the protocol: as §1

In assay [11] the target is T10, GST-VND3 NAC domain (Arabidopsis thaliana, UniProt Q9FH59 12-162).
T10 sequence: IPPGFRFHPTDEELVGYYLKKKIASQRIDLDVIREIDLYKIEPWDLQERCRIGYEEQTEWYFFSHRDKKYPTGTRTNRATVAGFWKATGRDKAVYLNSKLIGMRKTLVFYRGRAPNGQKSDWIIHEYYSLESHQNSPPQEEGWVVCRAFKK
A digest of the protocol: as §1

The target in assay [12] is T11, GST-VND7 NAC domain (Arabidopsis thaliana, UniProt Q9C8W9 9-158).
T11 sequence: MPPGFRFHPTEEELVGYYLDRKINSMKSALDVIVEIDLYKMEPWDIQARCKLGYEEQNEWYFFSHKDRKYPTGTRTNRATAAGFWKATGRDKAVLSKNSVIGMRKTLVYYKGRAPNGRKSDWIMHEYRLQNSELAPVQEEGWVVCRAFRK
A digest of the protocol: as §1

GST-NTL6(1-168), sequence (Q9SCK6 1-168): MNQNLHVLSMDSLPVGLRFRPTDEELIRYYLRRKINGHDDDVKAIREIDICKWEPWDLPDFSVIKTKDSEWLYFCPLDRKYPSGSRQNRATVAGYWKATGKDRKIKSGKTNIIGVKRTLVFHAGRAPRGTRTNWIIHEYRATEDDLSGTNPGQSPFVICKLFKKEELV

Regarding CTAAGTAA, the binding signal in assay [1] was 0.2 E-score; in assay [2] it was 0.49 E-score; in assay [3], 0.0529 E-score; in assay [4], 0.0945 E-score; in assay [5], 0.107 E-score; in assay [6] it was 0.3 E-score. The binding signal in [7] came to 0.188 E-score; in [8], 0.225 E-score; in [9], 0.216 E-score; in assay [10] it was 0.394 E-score; in [11], 0.238 E-score; in assay [12] it was 0.209 E-score.
As for CTTACGCA, the binding signal in [1] turned out to be 0.359 E-score; in assay [2], 0.0871 E-score; in [3] it was 0.265 E-score; in [4], 0.199 E-score; in assay [5], 0.187 E-score; in [6], 0.389 E-score. Also, the binding signal in [7] came out at 0.243 E-score; in [8] it was 0.278 E-score; in assay [9], 0.111 E-score; in assay [10] it was 0.429 E-score; in assay [11] it was 0.255 E-score; in [12], 0.295 E-score.
Turning to GTACGAAA, the binding signal in assay [1] is 0.38 E-score; in assay [2] it was 0.184 E-score; in assay [3], 0.267 E-score; in assay [4], 0.274 E-score; in [5] it was 0.24 E-score; in [6], 0.413 E-score. The binding signal in assay [7] was determined as 0.247 E-score; in [8], 0.285 E-score; in assay [9], 0.116 E-score; in assay [10], 0.277 E-score; in [11], 0.294 E-score; in assay [12] it was 0.196 E-score.
As to AATACGCA, the binding signal in [1] is 0.411 E-score; in [2] it was 0.109 E-score; in assay [3], 0.196 E-score; in assay [4] it was 0.293 E-score; in assay [5] it was 0.142 E-score; in assay [6] it was 0.431 E-score. The binding signal in assay [7] was 0.221 E-score; in assay [8], 0.206 E-score; in assay [10] it was 0.356 E-score; in [11], 0.314 E-score; in assay [12], 0.259 E-score.
Take GAACACGC: the binding signal in assay [1] is 0.382 E-score; in assay [2], 0.0566 E-score; in assay [3] it was 0.289 E-score; in assay [4], 0.237 E-score; in assay [5], 0.19 E-score; in [6], 0.427 E-score. For the same sequence, the binding signal in assay [7] is 0.248 E-score; in [8], 0.205 E-score; in [10] it was 0.158 E-score; in assay [11], 0.138 E-score; in assay [12] it was 0.174 E-score.
As to TTACTCAA, the binding signal turned out to be 0.345 E-score in assay [1]; 0.078 E-score in [2]; 0.0697 E-score in assay [3]; 0.0741 E-score in [4]; 0.223 E-score in assay [5]; 0.359 E-score in assay [6]. Besides, the binding signal came to 0.0501 E-score in [7]; 0.247 E-score in [8]; 0.0629 E-score in assay [9]; 0.445 E-score in [10]; 0.165 E-score in assay [11]; 0.126 E-score in assay [12].
